Measured values as given in PubChem BioAssay (EPA / NIEHS).
Inconclusive results are not listed. Calls of active or inactive are those of the source. Rule for the calls, unless noted: active = hit-call score of the fitted dose curve at least 0.9, where 1 is the maximum; inactive = score below 0.9.

Assays:
[1] = read-out: NAD(P)H dehydrogenase [quinone] 1 (NQO1), NQO1 (gene 1728); assay: LTEA_HepaRG_NQO1: Life Technologies and Expression Analysis (LTEA) Assay for NAD(P)H dehydrogenase [quinone] 1 (NQO1) using HepaRG (AID 2283526); details: mRNA level, 48 h; actives raise or lower the signal
How it was run: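 HepaRG, 48 h post-plating → serum-free induction medium → test chemical 48 h (duplicate, 100 uM top, half-log x8, 0.5% DMSO) → RNA isolation → qRT-PCR, ACTB/GAPDH/POLR2A normalization; bidirectional curve fit vs DMSO baseline.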

[2] = read-out: Nuclear factor erythroid 2-related factor 2 (Homo sapiens) (UniProt Q16236); assay: LTEA_HepaRG_NFE2L2: Life Technologies and Expression Analysis (LTEA) Assay for Nuclear factor erythroid 2-related factor 2 (NFE2L2) Transcription Factor using HepaRG (AID 2283527); details: mRNA level, 48 h; actives raise or lower the signal;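 note: TaqMan qRT-PCR transcript level normalised to ACTB GAPDH and POLR2A housekeeping genes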
How it was run: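 Differentiated human HepaRG cells in serum-free induction medium were exposed for 48 h to eight concentrations (top 100 uM, half-log dilutions, 0.5% DMSO), in duplicate. NFE2L2 mRNA was quantified by TaqMan qRT-PCR, normalized to ACTB, GAPDH and POLR2A, with bidirectional fitting versus DMSO.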

[3] = read-out: succinate dehydrogenase complex iron sulfur subunit B (SDHB), SDHB (gene 6390); assay: LTEA_HepaRG_SDHB: Life Technologies and Expression Analysis (LTEA) Assay for succinate dehydrogenase complex iron sulfur subunit B (SDHB) using HepaRG (AID 2283528); details: mRNA level, 48 h; actives raise or lower the signal
How it was run: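 A human HepaRG culture in serum-free induction medium received test chemicals for 48 h over an eight-point range capped at 100 uM. SDHB expression change was quantified by qRT-PCR.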

[4] = read-out: Signal transducer and activator of transcription 3 (Homo sapiens) (UniProt P40763); assay: LTEA_HepaRG_STAT3: Life Technologies and Expression Analysis (LTEA) Assay for Signal transducer and activator of transcription (STAT3) using HepaRG (AID 2283529); details: mRNA level, 48 h; actives raise or lower the signal
How it was run: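 Differentiated human HepaRG cells in serum-free induction medium were exposed in duplicate for 48 h to eight half-log concentrations up to 100 uM in 0.5% DMSO. STAT3 mRNA was quantified by TaqMan qRT-PCR, normalized to ACTB, GAPDH and POLR2A, and fitted bidirectionally against DMSO.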

[5] = read-out: solute carrier (SLCO1B1), SLCO1B1 (gene 10599); assay: LTEA_HepaRG_SLCO1B1: Life Technologies and Expression Analysis (LTEA) Assay for solute carrier (SLCO1B1) using HepaRG (AID 2283530); details: mRNA level, 48 h; actives raise or lower the signal
How it was run: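 Differentiated human HepaRG cells, plated 48 h, switched to serum-free induction medium and exposed in duplicate for 48 h to 8 half-log concentrations (top 100 uM) in 0.5% DMSO. SLCO1B1 mRNA by TaqMan qRT-PCR, normalized to ACTB/GAPDH/POLR2A.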

[6] = read-out: Transforming Growth Factor (TGFA), TGFA (gene 7039); assay: LTEA_HepaRG_TGFA: Life Technologies and Expression Analysis (LTEA) Assay for Transforming Growth Factor (TGFA) using HepaRG (AID 2283532); details: mRNA level, 48 h; actives raise or lower the signal
How it was run: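 Differentiated human HepaRG cells, plated 48 h then switched to serum-free induction medium, were exposed in duplicate for 48 h to 8-point half-log series from 100 uM in 0.5% DMSO. TGFA mRNA measured by qRT-PCR, normalized to ACTB/GAPDH/POLR2A, bidirectional fit versus DMSO.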

[7] = read-out: Transforming Growth Factor (TGFB1), TGFB1 (gene 7040); assay: LTEA_HepaRG_TGFB1: Life Technologies and Expression Analysis (LTEA) Assay for Transforming Growth Factor (TGFB1) Transporter using HepaRG (AID 2283533); details: mRNA level, 48 h; actives raise or lower the signal
How it was run: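 Differentiated human HepaRG cells in serum-free induction medium were exposed in duplicate for 48 h to eight concentrations (top 100 uM, half-log steps, 0.5% DMSO). TGFB1 mRNA was quantified by qRT-PCR, normalized to ACTB, GAPDH, POLR2A, and fitted bidirectionally against DMSO.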

TIMP1, TIMP1 (gene 7076) = assay: LTEA_HepaRG_TIMP1: Life Technologies and Expression Analysis (LTEA) Assay for TIMP1 using HepaRG (AID 2283534); details: mRNA level, 48 h; actives raise or lower the signal;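 note: TaqMan qRT-PCR signal normalized to ACTB GAPDH and POLR2A housekeeping genes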
How it was run: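 Differentiated human HepaRG cells in serum-free induction medium were exposed 48 h to chemicals (8 half-log concentrations, top 100 uM, 0.5% DMSO). TIMP1 mRNA was quantified by TaqMan qRT-PCR, normalized to ACTB/GAPDH/POLR2A; bidirectional fit versus DMSO.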

[8] = read-out: Tumor necrosis factor receptor 1 (TNFRSF1A), TNFRSF1A (gene 7132); assay: LTEA_HepaRG_TNFRSF1A: Life Technologies and Expression Analysis (LTEA) Assay for Tumor necrosis factor receptor 1 (TNFRSF1A) using HepaRG (AID 2283535); details: mRNA level, 48 h; actives raise or lower the signal
How it was run: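 Differentiated human HepaRG cells were exposed in duplicate for 48 h in serum-free induction medium to eight concentrations (top 100 uM, half-log steps, 0.5% DMSO). TNFRSF1A mRNA was quantified by qRT-PCR, normalized to ACTB, GAPDH and POLR2A, then fitted bidirectionally against DMSO.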

[9] = read-out: Thyroid Hormone Responsive (THRSP), THRSP (gene 7069); assay: LTEA_HepaRG_THRSP: Life Technologies and Expression Analysis (LTEA) Assay for Thyroid Hormone Responsive (THRSP) using HepaRG (AID 2283536); details: mRNA level, 48 h; actives raise or lower the signal
How it was run: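 Differentiated human HepaRG cells were exposed in duplicate for 48 h in serum-free induction medium to eight concentrations (top 100 uM, half-log steps, 0.5% DMSO). Expression was quantified by TaqMan qRT-PCR, normalized to ACTB, GAPDH and POLR2A, with bidirectional fitting against DMSO.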

[10] = read-out: Cellular tumor antigen p53 (Homo sapiens) (UniProt P04637); assay: LTEA_HepaRG_TP53: Life Technologies and Expression Analysis (LTEA) Assay for Tumor Protein P53 (TP53) using HepaRG (AID 2283537); details: mRNA level, 48 h; actives raise or lower the signal
How it was run: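 Gain or loss of TP53 mRNA signal is scored relative to 0.5% DMSO after 48 h chemical treatment of HepaRG liver cells, tested in duplicate at eight half-log concentrations up to 100 uM.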

[11] = read-out: UDP glucuronosyltransferase (UGT1A1), UGT1A1 (gene 54658); assay: LTEA_HepaRG_UGT1A1: Life Technologies and Expression Analysis (LTEA) Assay for UDP glucuronosyltransferase (UGT1A1) using HepaRG (AID 2283538); details: mRNA level, 48 h; actives raise or lower the signal
How it was run: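 Readout is UGT1A1 transcript level by qRT-PCR, normalized to three housekeeping genes, after 48 h chemical treatment of HepaRG cells. Concentrations ran from 100 uM down in half-log steps with 0.5% DMSO, and gain or loss relative to DMSO was fitted.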

[12] = read-out: UDP glucuronosyltransferase (UGT1A6), UGT1A6 (gene 54578); assay: LTEA_HepaRG_UGT1A6: Life Technologies and Expression Analysis (LTEA) Assay for UDP glucuronosyltransferase (UGT1A6) using HepaRG (AID 2283539); details: mRNA level, 48 h; actives raise or lower the signal
How it was run: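 Human HepaRG cells were dosed for 48 h in serum-free induction medium with 0.5% DMSO vehicle, eight-point half-log series from 100 uM, in duplicate. UGT1A6 mRNA was measured by qRT-PCR, normalized to ACTB, GAPDH, POLR2A, and fitted bidirectionally against DMSO.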

[13] = read-out: X-box binding protein 1 (XBP1), XBP1 (gene 7494); assay: LTEA_HepaRG_XBP1: Life Technologies and Expression Analysis (LTEA) Assay for X-box binding protein 1 (XBP1) using HepaRG (AID 2283540); details: mRNA level, 48 h; actives raise or lower the signal
How it was run: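 Differentiated human HepaRG cells in serum-free induction medium were exposed in duplicate for 48 h to eight half-log concentrations up to 100 uM in 0.5% DMSO. XBP1 mRNA was quantified by qRT-PCR, normalised to ACTB, GAPDH and POLR2A, with bidirectional fitting against DMSO.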

[14] = LTEA_HepaRG_LDH_cytotoxicity: Cytotoxicity Assessment in the Life Technologies and Expression Analysis (LTEA) Assay (AID 2283563; active = hit-call score of the fitted dose curve at least 0.9, where 1 is the maximum)
How it was run: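 Differentiated human HepaRG cells, plated 48 h beforehand, were switched to serum-free induction medium and exposed for 48 h to eight half-log concentrations (top 100 uM) in 0.5% DMSO. LDH was measured in spent medium; activity was fitted relative to DMSO vehicle.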

[15] = TOX21_p53_BLA_p2_viability: Viability Assessment in the Tox21 HCT-116 p53 Agonism Beta-lactamase Assay, Phase 2 (AID 2283591; active = hit-call score of the fitted dose curve at least 0.9, where 1 is the maximum;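 note: compound exposure lasted 16 h at 37 °C; actives lower the ATP signal meaning cytotoxicity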)
How it was run: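 HCT-116 p53-bla cells (4000/well) rested 5 h at 37C, then received compounds in DMSO (217-fold dilution) for 16 h at 37C, 5% CO2. After the CCF4 read, CellTiter-Glo was added; ATP luminescence was read after 30 min at room temperature.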

[16] = target: Cellular tumor antigen p53 (Homo sapiens) (UniProt P04637); assay: TOX21_p53_BLA_p2_ratio: Tox21 HCT-116 p53 Agonism Beta-lactamase Assay, Ratio, Phase 2 (AID 2283592; active = hit-call score of the fitted dose curve at least 0.9, where 1 is the maximum)
Cellular tumor antigen p53 (Homo sapiens), sequence (P04637 whole entry, looked up): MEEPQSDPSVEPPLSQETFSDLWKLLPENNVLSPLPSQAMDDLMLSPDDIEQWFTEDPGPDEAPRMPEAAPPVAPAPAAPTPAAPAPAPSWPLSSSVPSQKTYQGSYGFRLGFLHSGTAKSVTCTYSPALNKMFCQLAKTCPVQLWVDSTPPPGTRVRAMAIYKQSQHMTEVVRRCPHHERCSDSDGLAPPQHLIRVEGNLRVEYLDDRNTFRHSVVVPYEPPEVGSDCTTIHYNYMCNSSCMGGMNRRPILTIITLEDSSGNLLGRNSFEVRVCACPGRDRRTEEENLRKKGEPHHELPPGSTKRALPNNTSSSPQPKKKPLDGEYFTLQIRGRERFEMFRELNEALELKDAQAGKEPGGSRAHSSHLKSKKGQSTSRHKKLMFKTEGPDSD
How it was run: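 HCT116 cells carrying a p53-responsive beta-lactamase reporter were plated, incubated 5 h at 37C, then dosed with compounds in DMSO (217-fold dilution) for 16 h. CCF4-AM substrate was added for 2 h at room temperature; the 460/530 nm emission ratio gave gain-of-signal activity relative to DMSO.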

[17] = read-out: sulfotransferase 2A1 (SULT2A1), SULT2A1 (gene 6822); assay: LTEA_HepaRG_SULT2A1: Life Technologies and Expression Analysis (LTEA) Assay for sulfotransferase 2A1 (SULT2A1) using HepaRG (AID 2283531); details: mRNA level, 48 h; actives raise or lower the signal
How it was run: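 Differentiated human HepaRG cells in serum-free induction medium were exposed for 48 h to eight half-log concentrations (top 100 uM, 0.5% DMSO). SULT2A1 mRNA was measured by qRT-PCR, normalized to ACTB, GAPDH and POLR2A, and fitted bidirectionally against DMSO.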

Measured: AC50

Signal transducer and activator of transcription 3 (Homo sapiens), sequence (P40763 whole entry, looked up): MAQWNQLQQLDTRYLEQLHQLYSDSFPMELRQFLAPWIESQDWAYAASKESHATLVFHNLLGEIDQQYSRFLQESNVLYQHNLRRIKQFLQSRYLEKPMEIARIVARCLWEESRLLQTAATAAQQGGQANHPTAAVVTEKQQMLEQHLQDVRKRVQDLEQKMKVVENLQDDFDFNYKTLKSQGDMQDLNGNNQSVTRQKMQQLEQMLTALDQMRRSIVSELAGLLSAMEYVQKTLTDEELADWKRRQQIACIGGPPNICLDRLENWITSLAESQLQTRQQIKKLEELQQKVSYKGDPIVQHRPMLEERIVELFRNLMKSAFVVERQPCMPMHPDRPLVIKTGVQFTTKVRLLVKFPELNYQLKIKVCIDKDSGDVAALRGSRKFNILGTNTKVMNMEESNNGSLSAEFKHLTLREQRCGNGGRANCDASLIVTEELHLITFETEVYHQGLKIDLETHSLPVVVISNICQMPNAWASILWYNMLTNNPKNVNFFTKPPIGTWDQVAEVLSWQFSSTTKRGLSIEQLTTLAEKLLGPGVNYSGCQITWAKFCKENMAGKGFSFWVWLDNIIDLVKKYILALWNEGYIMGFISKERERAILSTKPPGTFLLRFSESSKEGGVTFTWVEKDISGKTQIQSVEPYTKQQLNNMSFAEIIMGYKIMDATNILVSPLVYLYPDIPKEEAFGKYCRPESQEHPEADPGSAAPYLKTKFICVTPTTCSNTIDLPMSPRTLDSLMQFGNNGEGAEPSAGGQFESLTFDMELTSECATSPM
Nuclear factor erythroid 2-related factor 2 (Homo sapiens), sequence (Q16236 whole entry, looked up): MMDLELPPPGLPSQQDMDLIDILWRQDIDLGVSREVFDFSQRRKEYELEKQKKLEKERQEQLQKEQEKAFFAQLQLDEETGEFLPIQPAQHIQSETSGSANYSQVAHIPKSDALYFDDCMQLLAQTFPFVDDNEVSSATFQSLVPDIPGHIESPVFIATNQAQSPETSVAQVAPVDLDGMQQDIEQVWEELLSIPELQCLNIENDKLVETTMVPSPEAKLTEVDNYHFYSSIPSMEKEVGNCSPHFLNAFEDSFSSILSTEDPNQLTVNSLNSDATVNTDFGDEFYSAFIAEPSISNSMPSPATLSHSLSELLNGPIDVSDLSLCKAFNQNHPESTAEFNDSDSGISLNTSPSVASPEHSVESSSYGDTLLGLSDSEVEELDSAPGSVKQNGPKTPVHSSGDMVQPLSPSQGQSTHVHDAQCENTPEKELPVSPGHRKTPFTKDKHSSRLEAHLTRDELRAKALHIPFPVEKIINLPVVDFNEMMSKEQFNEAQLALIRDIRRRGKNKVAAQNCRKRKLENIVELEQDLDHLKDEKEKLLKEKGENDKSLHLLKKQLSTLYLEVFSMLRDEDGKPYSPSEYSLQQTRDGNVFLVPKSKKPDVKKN

Clc1nc(Cl)nc(Nc2ccccc2Cl)n1
not listed: [17]
inactive: all other assays above

COc1cc(Cl)c(OC)cc1Cl
active: [11] 2.69 µM
not listed: [2] | [15]
inactive: all other assays above

CN/C(=N\[N+](=O)[O-])NCc1cnc(Cl)s1
active: [9] 50 µM | [11] 50 µM
not listed: [17]
inactive: all other assays above

CN=C=S
active: [13] 17.3 µM
not listed: [17]
inactive: all other assays above
